Assay results reported in PubChem BioAssay (NCATS).
Results filed as inconclusive are left out. Values without a mark were called inactive. The source made the active and inactive calls. The call rests on the fitted dose curve. Numbered stars: 1 amine (or outer) side, 2 acyl side, 3 side chain; on linkers, the order of the positions; unused ones are H or OH. Bridge positions count the residues as written; N and C are the ends. Square brackets hold non-standard residues; d marks the D form. Peptide text beside a SMILES is read from it. I, II: the chains in the order shown. Actinocin(9to1) = Cc1c2oc3c(C)ccc(C(=O)[*:1])c3nc-2c(C(=O)[*:2])c(N)c1=O; NMeV = CN[C@H](C(=O)O)C(C)C; Sar = CNCC(=O)O

The compounds below were run against Thyroid hormone receptor beta (Homo sapiens) (UniProt P10828) (assay: qHTS assay for small molecule agonists of thyroid hormone receptor beta signaling (AID 588545)). Settings: TR-UAS-bla GripTite HEK 293, beta-lactamase ratio, agonist mode, 18 h, percent of T3 response, DMSO as zero; series mostly up to 76.7 µM; activation: at the top concentration.
Text: NIH Chemical Genomics Center [NCGC]
U.S. Environmental Protection Agency [EPA]
National Institutes of Environmental Health Sciences [NIEHS]
National Toxicology Program [NTP]
Thyroid hormone receptor (TR) belongs to nuclear hormone receptor superfamily. There are two subtypes for TR: TR-alpha and TR-beta. TR-beta plays a major role in regulating plasma cholesterol levels and it mediates the biological activities of thyroid hormone. Screening environmental chemicals on TR-beta signaling will provide important information for the mechanism of compound action.
NCGC Assay Protocol Summary
Using a beta-lactamase reporter-gene under control of the TR response element, a cell-based assay [GeneBLAzer TR-UAS-bla-GripTite assay developed by Invitrogen] was used to measure TR-beta signaling in agonist mode. TR-UAS-bla-GripTite HEK 293 cells were used with assay medium containing 2% charcoal/dextran FBS, 0.1 mM NEAA and 1 mM sodium pyruvate. The assay was performed in clear bottom black Greiner 1536-well plates. T3 was used as a positive control in the screen. Library compounds were measured for their ability to stimulate the reporter gene activity. Compounds were screened in a titration series in 1536-well format. The fluorescence intensity (405 nm excitation, 460/530 nm emission) was measured using an EnVision plate reader. Data was normalized relative to T3 control (10 nM, 100%), and DMSO only wells (basal, 0%). Concentration-response titration points for each compound were fitted to the Hill equation yielding concentrations of half-maximal stimulation (EC50) and maximal response (efficacy) values.
qHTS protocol for TR-beta beta-lactamase assay in agonist mode
[Step] [Parameter] [Value] [Description]
1. Reagent; 6 uL; 2500 cells/well
2. Incubation; 37 C for 4 hrs
- Dose response; start 3.8 uM, 1:3 dilutions, duplicates in first column
- Two columns of each 10 and 0.4 nM (finals) concentrations.
5. Incubation; 37 C for 18 hrs
6. Detection reagent; 1 uL of CCF4-dye
7. Incubation; RT for 2 hrs
8. Detection; Fluorescence; Envision plate reader

Chain of Thyroid hormone receptor beta (Homo sapiens) (P10828 whole entry, looked up): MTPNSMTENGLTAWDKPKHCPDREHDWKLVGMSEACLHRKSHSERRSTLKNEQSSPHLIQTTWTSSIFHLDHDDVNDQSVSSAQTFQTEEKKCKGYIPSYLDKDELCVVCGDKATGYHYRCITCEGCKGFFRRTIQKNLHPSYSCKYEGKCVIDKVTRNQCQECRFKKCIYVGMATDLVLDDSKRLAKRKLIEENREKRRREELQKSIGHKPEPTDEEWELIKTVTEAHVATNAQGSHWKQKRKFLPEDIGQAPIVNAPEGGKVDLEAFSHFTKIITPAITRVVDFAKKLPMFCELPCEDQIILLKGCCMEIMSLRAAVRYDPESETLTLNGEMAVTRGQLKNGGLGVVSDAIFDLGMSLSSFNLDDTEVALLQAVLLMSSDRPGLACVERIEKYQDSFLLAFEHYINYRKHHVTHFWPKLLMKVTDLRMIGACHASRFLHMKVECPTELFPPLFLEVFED

SMILES | outcome | activation
CCCCCCc1ccc(O)cc1O | inactive | –
C[C@H]1C[C@H]2[C@@H]3CCC4=CC(=O)C=C[C@]4(C)[C@@]3(Cl)[C@@H](O)C[C@]2(C)[C@@]1(O)C(=O)CO | – | -9.79%
CN(C)/N=N/c1nc[nH]c1C(N)=O | – | -15.7%
CC(O)C(=O)O (stereo not drawn) | – | 2.39%
Oc1ccc(O)cc1 | – | -29.1%
CN(C)C(=S)SC(=S)N(C)C | – | -4.38%
C=C(CC)C(=O)c1ccc(OCC(=O)O)c(Cl)c1Cl | – | -28.4%
CC(O)(P(=O)(O)O)P(=O)(O)O | – | -6.98%
Nc1ccc(C(=O)O)cc1 | – | -15.6%
O=c1ccc2ccccc2o1 | – | -2.69% [at 2.03 mM]
COC1=CC(=O)C[C@@H](C)[C@]12Oc1c(Cl)c(OC)cc(OC)c1C2=O | – | -16.3%
CC/C(=C(/CC)c1ccc(O)cc1)c1ccc(O)cc1 | inactive | –
Oc1c(I)cc(Cl)c2cccnc12 | – | -24.9%
CC(C)(Oc1ccc(Cl)cc1)C(=O)O | – | 1.71%
NC(=NCCCCCCN=C(N)/N=C(\N)Nc1ccc(Cl)cc1)/N=C(\N)Nc1ccc(Cl)cc1 | – | 29.3%
Cc1c2oc3c(C)ccc(C(=O)N[C@@H]4C(=O)N[C@H](C(C)C)C(=O)N5CCC[C@H]5C(=O)N(C)CC(=O)N(C)[C@@H](C(C)C)C(=O)O[C@@H]4C)c3nc-2c(C(=O)N[C@@H]2C(=O)N[C@H](C(C)C)C(=O)N3CCC[C@H]3C(=O)N(C)CC(=O)N(C)[C@@H](C(C)C)C(=O)O[C@@H]2C)c(N)c1=O (I: T[dV]P[Sar][NMeV] / II: T[dV]P[Sar][NMeV]; ester I:1-I:C, II:1-II:C; linker I:N-II:N via Actinocin(9to1)) | inactive | –
O=C1OC(c2ccc(O)cc2)(c2ccc(O)cc2)c2ccccc21 | inactive | –
COc1cccc2c1C(=O)c1c(O)c3c(c(O)c1C2=O)C[C@@](O)(C(=O)CO)C[C@@H]3O[C@H]1C[C@H](N)[C@H](O)[C@H](C)O1 | – | 2.14%
